From PubChem BioAssay
TDP1 cell noCPT: qHTS for Inhibitors of human tyrosyl-DNA phosphodiesterase 1 (TDP1): qHTS in cells in absence of CPT; DT40 Tdp1-/- hTDP1 cells, no CPT, ATP luminescence, 48 h; Potency, µM (series often up to 46.2 µM), without a hit: at the highest dose activity change, negative = growth inhibition, usual class: inhibitors; hit rate 15% among 420,000; also: % is scaled to controls: 0 for no effect and ±100 for the full control effect; nearly all actives have a fitted effect of over 55% in size
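Stably hTDP1-transfected Tdp1-null chicken DT40 cells were treated with library compounds minus camptothecin and grown for at least 48 hr at 37 °C, after which cellular ATP was quantified by luminescence.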
DT40 TDP1 CPT: DT40-hTDP1 cell growth loss with CPT; hit rate 12% among 420,000; Potency, µM (highest dose often 46.2 µM), for the others: top-dose activity change, negative = growth inhibition, usual class: inhibitors; chicken DT40 Tdp1-/-;hTDP1 cells + 20 nM CPT, ATP luminescence, 48 h; also: % is scaled to controls: 0 for no effect and ±100 for the full control effect; nearly all actives have a fitted effect of over 55% in size
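Chicken DT40 Tdp1-/- cells complemented with human TDP1, 400 cells/well, exposed to compounds plus 20 nM camptothecin for at least 48 h at 37 C; viability read as ATP content by CellTiter-Glo luminescence.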
ClpP mod: qHTS Assay for Activators of ClpP. purified B. subtilis ClpP, FRET peptide cleavage, 20 min. AID 651965, 2013. ATP-dependent Clp protease proteolytic subunit (Bacillus subtilis (strain 168)), P80244. hit rate 1.9% among 340,000. Potency, µM (doses to about 57.5 µM), inactives show at the highest dose activity change, negative = active; active = well fitted falling curve with a large enough effect; inconclusive = small, poorly fitted or top-dose-only effect; inactive = no such curve, though single readings can be large or run the other way; also: the source files actives as falling curves though it sought activators and does not explain the sign; nearly all actives have a fitted effect of over 65% in size
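ClpP 10 microg/mL final, pH 8 Tris/KCl buffer with BSA, glycerol, Tween-20; compound pinned in; FRET-FV substrate; RT 20 min; Ex320/Em430; ΔFRET vs ADEP 5.8 microM, DMSO, no enzyme.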
TDP1 inh: TDP1 (human) enzyme inhibition | AID 485290 | recombinant TDP1, AlphaScreen DNA substrate cleavage | hit rate 0.28% among 350,000 | Potency, µM (doses to about 130 µM), without a hit: at the highest dose activity change, negative = inhibition, usual class: inhibitors; also: % is scaled to controls: 0 for no effect and ±100 for the full control effect; nearly all actives have a fitted effect of over 40% in size
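Tdp1 1 nM final; 15 min RT w/ cpd; substrate 15 nM, 5 min; beads 10 ug/ml, 10 min; AlphaScreen read. Neg ctrl: no enzyme.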
Active calls of the source: *; ? = inconclusive; nt = no result given; [ ] = another dose, or the depositor's remark. This is a sample that favours compounds with a hit; in the whole collection about 17% have one here. Unless noted, calls follow the shape of the dose curve; as a rule, active = well fitted curve in the direction sought with a large enough effect; inconclusive = small, poorly fitted or top-dose-only effect, or another doubt; inactive = no such curve, though single readings can be large; an effect the other way counts as inactive or inconclusive. Potency is read from the fitted curve at half-maximal effect.

SMILES | TDP1 cell noCPT | DT40 TDP1 CPT | ClpP mod | TDP1 inh
CCCCN1CC(COCc2ccccc2)Oc2cccc(F)c2S1(=O)=O (centres undefined) | ? | ? | -5% | nt
CCOC(=O)N1N=C(C)CC1(O)c1ccccc1 (centres undefined) | -29% | -25% | -1% | -3%
O=C(c1cc(-c2ccc(Cl)cc2)on1)N1CCOCC1 | 0% | -27% | 1% | 7%
O=S(=O)(c1ccc2nc(Cl)c(Cl)nc2c1)N1CCN(S(=O)(=O)c2c(F)cccc2F)CC1 | nt | nt | nt | -13%
COc1cc(-c2noc(C)c2C(=O)NCCCN2CCOCC2)cc(OC)c1OC | 29% | 14% | -4% | 3%
COc1ccc(CNS(=O)(=O)c2cnc(N)nc2)cc1 | -8% | -3% | 0% | 7%
CCOc1ncccc1C(=O)OCC(=O)c1cc(OC)c(OC)c(OC)c1 | 3% | 13% | nt | 1%
NC1=NC(=O)/C(=C\c2ccc(-c3ccccc3[N+](=O)[O-])o2)S1 | ? | 11µM* | -2% | nt
CC(=O)Nc1cc(-c2ccc(C(=O)N3CCOCC3)cc2)cn2c(-c3ccc(S(C)(=O)=O)cc3)cnc12 | 13µM* | 16µM* | 5% | nt
S=C(N/N=C1\CCc2ccccc21)NC1CCCCC1 | 23µM* | ? | -3% | 8%
CCOc1ccccc1Oc1coc2cc(OCC(=O)O)ccc2c1=O | 0% | 24% | nt | nt
COc1ccc(-c2noc(CCC(=O)N3CCN(c4ccccc4F)CC3)n2)cc1 | -16% | -16% | -2% | 1%[56.1 µM]
NC(=O)c1ccc(N2CCN(S(=O)(=O)c3cccs3)CC2)c([N+](=O)[O-])c1 | 3.7µM* | 8.2µM* | -1% | 3%
CCOc1cc(S(=O)(=O)n2cc(-c3ccc(F)cc3)c(N)n2)cc(OCC)c1OCC | 13µM* | ? | -1% | 1%
Cc1ccc(S(=O)(=O)CCC(=O)NCc2ccccc2Cl)cc1 | -8% | -13% | nt | 3%
O=C(OCc1cc(=O)n2nc(C3CC3)sc2n1)c1cccc(NC(=O)c2ccccc2Cl)c1 | 21µM* | 21µM* | 0% | 4%
Cc1cc(C)c(C(=O)COC(=O)c2cc([N+](=O)[O-])ccc2N2CCOCC2)cc1C | 18µM* | ? | 2% | 3%
COc1cccc(N(C(=O)c2snc(C(N)=O)c2N)C(C(=O)NCC2CCCO2)c2ccc3ncccc3c2)c1 (centres undefined) | -19% | 7% | nt | nt
CCc1c(C)sc2c1CCN(C(=O)Nc1cc(OC)c(OC)c(OC)c1)C2c1ccccc1 (centres undefined) | ? | ? | -1% | 9%
c1ccc(Cn2c(NCc3ccco3)nc3ccccc32)cc1 | 18µM* | ? | -2% | 8%
CC1CCCCN1C(=S)NC(=O)c1ccccc1 (centres undefined) | ? | ? | -1% | 1%
CC(=O)Nc1cccc(-c2cnc(N)c(C(=O)c3cccnc3)n2)c1 | 10µM* | 8.2µM* | -13% | -12%
COc1ccc(-n2c(=O)cnc3cnc(Oc4ccccc4)nc32)cc1 | ? | -6% | nt | nt
CCCCn1c(CN(Cc2ccccc2)Cc2ccccc2)nc2c1c(=O)n(C)c(=O)n2C | 18µM* | 13µM* | -2% | nt
CC1(C)CSC(=NCc2ccccc2)N1C(=O)c1cccc([N+](=O)[O-])c1 | -15% | -7% | -18% | 3%
SMILES | TDP1 cell noCPT | DT40 TDP1 CPT | ClpP mod | TDP1 inh
O=C(CSc1nnc(SCC(=O)c2ccco2)s1)c1ccco1 | 10µM* | 23µM* | -2% | -1%
O=C(N/N=C/c1ccccc1F)c1cc2c(ccc3ccccc32)o1 | -12% | ? | 3% | 8.9µM*
CCOc1ccc(OC(=O)c2cn(-c3ccc(C)cc3)c(=O)c3ccccc23)cc1 | 16µM* | ? | -2% | 7%
Cn1ccc2c(-c3ccc4[nH]ccc4c3)cc3c(c21)C1CCC3O1 (centres undefined) | ? | ? | 5% | nt
Cc1ccc2nc(-c3ccc(NC(=O)COc4ccc(Br)cc4Br)cc3)sc2c1 | 1% | -2% | 4% | 0%[12.3 µM]
COc1cccc(Nc2nc(NCCO)c3ccccc3n2)c1 | 21µM* | 4.6µM* | 95% | 8%
Cc1c(C(=O)NCc2cccc(Cl)c2)sc2ncnc(N(C)C3CCCCC3)c12 | ? | 21µM* | ? | -5%
O=C(CCCOc1ccccc1)Nc1ccc(Br)cc1 | -16% | -22% | 1% | nt
Cc1cc(C)c2c(c1)NC(c1cc3c(cc1Br)OCO3)C1CC=CC21 (centres undefined) | ? | -21% | 2% | 8%
Cc1ccc(C)n1-c1cccc(C(=O)Nc2ccccc2)c1 | 15µM* | ? | -1% | nt
CN(C)c1cccc(C(=O)Nc2cccc(S(=O)(=O)NC3=NCCC3)c2)c1 | -1% | 14% | 1% | 5%
O=C(OCc1ccccc1)N1CCC2CC1c1cc(-c3ccc(F)cc3)ccc12 (centres undefined) | ? | ? | 0% | nt
Cc1cc(-c2ccc(N=Nc3c(S(=O)(=O)O)cc4cc(S(=O)(=O)O)cc(N)c4c3O)c(C)c2)ccc1N=Nc1c(S(=O)(=O)O)cc2cc(S(=O)(=O)O)cc(N)c2c1O | 9.4µM* | 9.4µM* | nt | nt
CN(C)Cc1cc(C(C)(C)c2ccccc2)ccc1O | ? | 23µM* | nt | nt
COc1ccccc1OCCC(=O)OCC(=O)Nc1ccc(Br)cc1 | -7% | -6% | 28µM* | -1%
O=C(COC(=O)c1ccc(Cl)nc1)Nc1cc(S(=O)(=O)N2CCCCC2)ccc1Cl | ? | 18µM* | 60% | 3%
CN1CCN(C(=S)c2cn(CCOc3ccccc3)c3ccccc23)CC1 | 8% | -1% | 0% | 8%
COCCN1C(=O)C(=O)/C(=C(/O)c2ccc(S(=O)(=O)N3CCOCC3)cc2)C1c1cccc([N+](=O)[O-])c1 (centres undefined) | 0% | 14% | -1% | 3%
COC(=O)c1c(-n2cnnn2)sc(C)c1C | 0% | 10% | 22µM* | 5%
COc1cc(/C=C/C(=O)c2ccccc2O)cc(OC)c1OC | ? | -30% | -5% | 7%
Cc1oc(C)c2c(=O)cc(-c3ccc4c(c3)OCO4)cc(OC(=O)c3ccccc3Cl)c12 | ? | 23µM* | 0% | 5%
CN(C)CCCNc1ncnc2c1cnn2Cc1ccccc1Cl | -2% | 4% | nt | nt
COc1ccc(-c2cn3nc(N4CCCC(C(=O)Nc5cc(Cl)ccc5OC)C4)sc3n2)cc1 (centres undefined) | ? | ? | 2% | -2%
Cc1ccccc1C(=O)Nc1nnc(-c2ccco2)o1 | 18µM* | 21µM* | nt | 11%
CN(C)NC(=O)c1ccc([N+](=O)[O-])s1 | 16µM* | ? | -3% | 5%
CCCc1cc(C(=O)N2CCCC(Cc3cccc(Cl)c3)(C(=O)OCC)C2)n(C)n1 (centres undefined) | 13µM* | 18µM* | -1% | 0%
CCOC(=O)c1ccc(NC(=S)N(CCN(C)C)Cc2cccs2)cc1 | ? | 16µM* | 5% | 0%
